A short description of assay [1]: BSK_3C_Proliferation: Cell Proliferation Assessment in the BioMAP Diversity Plus: 3C Assay (AID 2283006).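 As to AC50: potency may reflect either rise or fall in cell number versus DMSO.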 The settings on record: primary human endothelial cells (HUVEC). The essentials:
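Proliferation as total protein: sulforhodamine B (0.1%) stain of TCA-fixed subconfluent human umbilical vein endothelial cells, absorbance 560 nm, 48 h after dosing. Activity fitted in both directions against DMSO baseline.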

Read-out in assay [2]: E-selectin (Homo sapiens) (UniProt P16581)
As to the kind of experiment: BSK_3C_Eselectin: BioMAP Diversity Plus: 3C Assay for Eselectin Biomarker Activity (AID 2283015).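 As to outcome: cell surface E-selectin protein quantified by ELISA 24 h after dosing.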 The settings on record: primary human endothelial cells (HUVEC); actives raise or lower the signal. The essentials:
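E-selectin ELISA readout, fitted bidirectionally relative to DMSO, taken 24 h post-dosing in HUVEC cultures of the 3C system. Overt cytotoxicity tracked with sulforhodamine B staining of parallel wells.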

Read-out in assay [3]: Interleukin-1 alpha (IL1a), IL1A (gene 3552)
As to the kind of experiment: BSK_BE3C_IL1a: BioMAP Diversity Plus: BE3C Assay for Interleukin-1 alpha (IL1a) Biomarker Activity (AID 2283016). The settings on record: primary human bronchial epithelial cells; actives raise or lower the signal. The method, boiled down:
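IL-1a measured by ELISA after 24 h treatment of human primary bronchial epithelial cells, with gain or loss of signal fitted versus DMSO. Parallel cultures stained with SRB gauge overt cytotoxicity.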

Read-out in assay [4]: Monocyte Chemoattractant Protein-1 (MCP1), CCL2 (gene 6347)
The experiment in a line: BSK_3C_MCP1: BioMAP Diversity Plus: 3C Assay for Monocyte Chemoattractant Protein-1 (MCP1) Biomarker Activity (AID 2283017). The note with it: primary human endothelial cells (HUVEC); actives raise or lower the signal. The essentials: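 MCP-1 was measured by ELISA 24 h after dosing in primary HUVEC 3C cultures and fitted in both directions relative to DMSO; cytotoxicity was checked by SRB total-protein staining in parallel wells.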

Read-out in assay [5]: Interleukin-8 (IL8), CXCL8 (gene 3576)
As to the kind of experiment: BSK_3C_IL8: BioMAP Diversity Plus: 3C Assay for Interleukin-8 (IL8) Biomarker Activity (AID 2283020). The settings on record: primary human endothelial cells (HUVEC); actives raise or lower the signal. The method, boiled down: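 IL-8 was measured by ELISA in HUVEC cultures 24 h after chemical dosing, with gain or loss of signal fitted relative to DMSO. Parallel SRB total-protein staining tracked overt cytotoxicity.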

Assay [6] can be described thus: BSK_3C_SRB: Viability Assessment in the BioMAP Diversity Plus: 3C Assay (AID 2283023).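 Also: fitted both ways against DMSO so a hit may be signal rise or drop.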 The settings on record: primary human endothelial cells (HUVEC). The essentials:
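Cytotoxicity readout in parallel HUVEC 3C cultures: after 24 h compound exposure, cells fixed with 10% TCA, stained with 0.1% SRB and read at 560 nm. Gain or loss relative to DMSO fitted.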

Read-out in assay [7]: Matrix Metallopeptidase 1 (MMP1), MMP1 (gene 4312)
The experiment in a line: BSK_BE3C_MMP1: BioMAP Diversity Plus: BE3C Assay for Matrix Metallopeptidase 1 (MMP1) Biomarker Activity (AID 2283024). The settings on record: primary human bronchial epithelial cells; actives raise or lower the signal. The essentials:
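ELISA measurement of MMP-1 after 24 h compound exposure of primary human bronchial epithelial cells. Changes in either direction fitted relative to DMSO; parallel SRB staining checked overt cytotoxicity.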

Read-out in assay [8]: Pselectin, SELP (gene 6403)
The experiment in a line: BSK_4H_Pselectin: BioMAP Diversity Plus: 4H Assay for Pselectin Biomarker Activity (AID 2283026). The settings on record: primary human endothelial cells (HUVEC); actives raise or lower the signal. The method, boiled down:
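ELISA of surface P-selectin on HUVEC, 24 h after dosing, with parallel SRB staining (0.1% after 10% TCA fixation, 560 nm) for overt cytotoxicity. Activity fitted in both directions relative to DMSO.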

Assay [9] in a line: BSK_4H_SRB: Viability Assessment in the BioMAP Diversity Plus: 4H Assay (AID 2283027).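 Also: cells exposed to compound for 24 h before staining.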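 As to AC50: curves fitted both ways versus DMSO so AC50 may be loss or gain.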 The settings on record: primary human endothelial cells (HUVEC). The method, boiled down:
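HUVEC, 24 h post-dose; 10% TCA fix, 0.1% SRB stain, A560 nm. Total protein = overt cytotoxicity, parallel to biomarker read. Bidirectional fit vs DMSO baseline.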

The nature of assay [10]: BSK_BE3C_SRB: Viability Assessment in the BioMAP Diversity Plus: BE3C Assay (AID 2283028). The settings on record: primary human bronchial epithelial cells. The essentials: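 Cytotoxicity read-out: SRB (0.1%) staining of TCA-fixed (10%) human lung bronchial epithelial cells, absorbance 560 nm, 24 h post-dosing. Curves fitted both directions relative to DMSO.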
Read-out in assay [11]: Thrombomodulin, THBD (gene 7056)
The experiment in a line: BSK_3C_Thrombomodulin: BioMAP Diversity Plus: 3C Assay for Thrombomodulin Biomarker Activity (AID 2283029). The settings on record: primary human endothelial cells (HUVEC); actives raise or lower the signal. The method, boiled down:
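ELISA measurement of thrombomodulin on HUVEC surface 24 h after chemical dosing; activity fitted in both directions relative to DMSO vehicle.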

Read-out in assay [12]: Vascular endothelial growth factor receptor 2 (Homo sapiens) (UniProt P35968)
The experiment in a line: BSK_4H_VEGFRII: BioMAP Diversity Plus: 4H Assay for Vascular endothelial growth factor receptor 2 (VEGFR2) Biomarker Activity (AID 2283031).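 As to AC50: cell-surface VEGFR2 protein level quantified by ELISA.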 The settings on record: primary human endothelial cells (HUVEC); actives raise or lower the signal. The method, boiled down:
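Measured by ELISA after 24 h of compound treatment: VEGFR2 on primary human umbilical vein endothelial cells, fitted in both directions relative to DMSO. Parallel cultures received SRB staining (560 nm) for overt cytotoxicity.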

Read-out in assay [13]: Interferon-gamma inducible Protein 10 (IP10), CXCL10 (gene 3627)
The experiment in a line: BSK_BE3C_IP10: BioMAP Diversity Plus: BE3C Assay for Interferon-gamma inducible Protein 10 (IP10) Biomarker Activity (AID 2283034). The note with it: primary human bronchial epithelial cells; actives raise or lower the signal. The method, boiled down:
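IP-10 quantified by ELISA in human primary bronchial epithelial cell cultures at 24 hours post-dosing. Gain or loss of signal fitted relative to DMSO; parallel SRB staining assessed overt cytotoxicity.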

Read-out in assay [14]: Urokinase-type plasminogen activator receptor (uPAR), PLAUR (gene 5329)
As to the kind of experiment: BSK_BE3C_uPAR: BioMAP Diversity Plus: BE3C Assay for Urokinase-type plasminogen activator receptor (uPAR) Biomarker Activity (AID 2283039).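 Also: cells exposed to compound for one day before measurement.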 The note with it: primary human bronchial epithelial cells; actives raise or lower the signal. The method, boiled down:
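uPAR levels were measured by ELISA after 24 h compound treatment of primary human bronchial epithelial cells, fitted in both directions relative to DMSO. Parallel SRB staining served as the cytotoxicity read-out.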

Read-out in assay [15]: Interleukin-6 (IL6), IL6 (gene 3569)
As to the kind of experiment: BSK_CASM3C_IL6: BioMAP Diversity Plus: CASM3C Assay for Interleukin-6 (IL6) Biomarker Activity for (AID 2283040). The settings on record: primary human coronary artery smooth muscle cells; actives raise or lower the signal.

Read-out in assay [16]: Human Leukocyte Antigen - DR isotype (HLADR), HLA-DRA (gene 3122)
The experiment in a line: BSK_CASM3C_HLADR: BioMAP Diversity Plus: CASM3C Assay for Human Leukocyte Antigen - DR isotype (HLADR) Biomarker Activity (AID 2283043).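 Also: cell-surface HLA-DR protein level quantified by ELISA.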 The note with it: primary human coronary artery smooth muscle cells; actives raise or lower the signal.

Read-out in assay [17]: Macrophage colony-stimulating factor (MCSF), CSF1 (gene 1435)
As to the kind of experiment: BSK_CASM3C_MCSF: BioMAP Diversity Plus: CASM3C Assay for Macrophage colony-stimulating factor (MCSF) Biomarker Activity (AID 2283044).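 Also: M-CSF protein amount quantified by ELISA after 24 h exposure.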 The note with it: primary human coronary artery smooth muscle cells; actives raise or lower the signal.

Read-out in assay [18]: Low-density lipoprotein receptor (LDLR), LDLR (gene 3949)
The experiment in a line: BSK_CASM3C_LDLR: BioMAP Diversity Plus: CASM3C Assay for Low-density lipoprotein receptor (LDLR) Biomarker Activity (AID 2283045).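 Also: LDLR protein level on the cell surface quantified by ELISA.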 The settings on record: primary human coronary artery smooth muscle cells; actives raise or lower the signal.

Read-out in assay [19]: Monocyte Chemoattractant Protein-1 (MCP1), CCL2 (gene 6347)
The experiment in a line: BSK_CASM3C_MCP1: BioMAP Diversity Plus: CASM3C Assay for Monocyte Chemoattractant Protein-1 (MCP1) Biomarker Activity (AID 2283046).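 Also: MCP-1 level quantified by ELISA 24 h after dosing.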 The settings on record: primary human coronary artery smooth muscle cells; actives raise or lower the signal.

The nature of assay [20]: BSK_CASM3C_Proliferation: Cell Proliferation Assessment in the BioMAP Diversity Plus: CASM3C Assay (AID 2283047).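 Also: sub-confluent cells exposed 48 h before staining; fitted both ways against DMSO so gain or loss of cell number.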 The note with it: primary human coronary artery smooth muscle cells.

Activity calls are given as the source filed them. The calls were made as follows: active = hit-call score of the fitted dose curve at least 0.9, where 1 is the maximum; inactive = score below 0.9.

Chain of E-selectin (Homo sapiens) (P16581 whole entry, looked up): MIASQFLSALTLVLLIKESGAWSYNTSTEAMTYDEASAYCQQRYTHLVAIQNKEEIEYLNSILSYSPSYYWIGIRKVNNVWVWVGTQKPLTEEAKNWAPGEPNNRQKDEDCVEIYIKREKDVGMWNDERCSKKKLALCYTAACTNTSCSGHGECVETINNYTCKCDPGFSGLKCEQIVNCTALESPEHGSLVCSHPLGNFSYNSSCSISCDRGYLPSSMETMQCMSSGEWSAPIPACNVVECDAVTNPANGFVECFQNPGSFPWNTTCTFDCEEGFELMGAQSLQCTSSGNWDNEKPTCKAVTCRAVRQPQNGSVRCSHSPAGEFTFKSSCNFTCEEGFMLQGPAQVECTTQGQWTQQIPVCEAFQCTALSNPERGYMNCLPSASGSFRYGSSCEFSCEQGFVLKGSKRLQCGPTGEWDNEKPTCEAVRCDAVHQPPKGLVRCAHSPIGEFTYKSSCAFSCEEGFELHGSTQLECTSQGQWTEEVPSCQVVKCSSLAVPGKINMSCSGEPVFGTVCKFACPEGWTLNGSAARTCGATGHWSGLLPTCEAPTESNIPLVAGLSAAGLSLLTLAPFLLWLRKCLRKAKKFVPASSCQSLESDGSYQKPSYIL

With `O=c1c2ccccc2c(=O)c2c1cc(Cl)c1[nH]c3c([nH]c12)c(Cl)cc1c(=O)c2ccccc2c(=O)c13`, the outcome in assay [1], in assay [2], in assay [3], in assay [4], in assay [5] and in assay [6] was inactive. For the same compound, the result in assay [8], in [9], in assay [10], in assay [11], in [12] and in [13] was inactive. In addition, the result in [14], in assay [15], in assay [16], in assay [17], in assay [18] and in assay [19] was inactive. In assay [20], the result was inactive. The AC50 in assay [7] was 20 µM (active).

Take `O=S(=O)(c1ccccc1)c1ccccc1`: the result in assay [1], in assay [2], in assay [3], in assay [4], in [5] and in assay [6] was inactive. The outcome in [7], in [8], in [9], in assay [10], in [11] and in [12] was inactive. Moreover, the outcome in [13], in [14], in [15], in [16], in assay [17] and in assay [18] was inactive. Besides, the outcome in assay [19] and in assay [20] was inactive.

Regarding `C=CC(=O)OCC(CC)CCCC` (stereo not given), the AC50 was 27.6 µM (active) in [1], 20 µM (active) in [4], 20 µM (active) in assay [5] and 3.97 µM (active) in assay [11]. Also, the outcome in [2], in assay [3], in [6], in assay [7], in assay [8] and in assay [9] was inactive. In addition, the result in assay [10], in [12], in assay [13], in assay [14], in [15] and in [16] was inactive. For the same compound, the result in [17], in assay [18], in assay [19] and in assay [20] was inactive.

As for `CC(C)CCCCCCCOC(=O)c1ccccc1C(=O)OCCCCCCCC(C)C`, the result in assay [1], in [2], in assay [3], in assay [4], in assay [5] and in [6] was inactive. Besides, the outcome in assay [7], in assay [8], in assay [9], in assay [10], in [11] and in assay [12] was inactive. Further, the result in assay [13], in [14], in [15], in [16], in [17] and in assay [18] was inactive. In addition, the result in assay [19] and in assay [20] was inactive.

Turning to `CC(C)(C)C(O)C(Oc1ccc(-c2ccccc2)cc1)n1cncn1` (stereo not given), the AC50 in [1] was 31 µM (active); in assay [2], 29.9 µM (active); in [4], 32.1 µM (active); in assay [6], 31.7 µM (active); in assay [8], 29.7 µM (active); in assay [9] it was 31.6 µM (active). The AC50 is 34.7 µM (active) in assay [12]; 6.71 µM (active) in assay [13]; 30.9 µM (active) in assay [15]; 31.3 µM (active) in [16]; 20 µM (active) in assay [17]; 20 µM (active) in assay [18]. Further, the half-maximal activity concentration (AC50) in [19] is 29.2 µM (active); in assay [20], 26.3 µM (active). Moreover, the result in assay [3], in [5], in [7], in [10], in assay [11] and in assay [14] was inactive.

The values are drawn from PubChem BioAssay (EPA / NIEHS).
